Assay results reported in article PMC5540273 (PLoS ONE, 2017).

System: T1, LKB1
T1 construct: gene STK11
Settings: concentration: 1 μM, replicates: in singlicate; n = 1
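Further: KINOMEscan kinase panel screen.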

For `CNc1nccc(-c2c(-c3ccc(F)cc3)ncn2C2CCN(C)CC2)n1` [SB-222903], which “%Inh” value is on record?
The value was 0%.

For `CCn1c(-c2ccncc2)nc2cnccc21` [SB-735216], which “%Inh” value is on record?
The value was 0%.

With `Clc1cc(Nc2ncnc3cc[nH]c23)ccc1OCc1ccccn1` as the compound, how does the “%Inh” value read?
Its value is 10%.

Which “%Inh” value does the source give for `CN1CCC(n2cnc(-c3ccc(F)cc3)c2-c2ccnc(NC3CCNCC3)n2)CC1` [SB-229482] here?
The value was 27%.

With `Fc1ccc(-c2ncn(CCCNCc3ccccc3)c2-c2ccncc2)cc1` as the compound, how does the “%Inh” value read?
Its value is 27%.

For `Cc1ccc(NC(=O)c2cccc(C#N)c2)cc1-c1ccc(C(=O)Nc2ccncc2)cc1` [GSK1398463], which “%Inh” value is on record?
Its value is 0%.

For `O=C(c1ccc(-c2cc(-c3c[nH]nc3-c3ccccn3)ccn2)cc1)N1CCCC1` [GW792479], which “%Inh” value is on record?
Its value is 0%.

Which “%Inh” value does the source give for `Cl.c1ccc(Cn2ccc3cc(Nc4ncnc5ccccc45)ccc32)cc1` [GW275568] here?
The value was 0%.

Which “%Inh” value does the source give for `CS(=O)(=O)CCNCc1ccc(-c2ccc3ncnc(Nc4ccc(OCc5ccccc5)c(Cl)c4)c3c2)o1.Cl` [GW574783] here?
Its value is 0%.

For `CCC(CC)(CC)n1cnc2c(N)ncnc21` [SKF-97620], which “%Inh” value is on record?
The value was 70%.

With `CC(C)(C)OC(=O)NC1CCCN(c2cc(-c3ccc4c(N)n[nH]c4c3)nc(N)n2)C1` (stereo not drawn) [GSK2286096] as the compound, how does the “%Inh” value read?
The value was 0%.

How did the “%Inh” value turn out when `O=C(Nc1ccccc1F)NC1CCN(c2ccnc(Nc3ccc(F)cc3)n2)C1` (stereo not drawn) [GSK1379722] was run?
Its value is 0%.

`Cl.c1ccc(Cn2ncc3cc(Nc4ncnc5ccccc45)ccc32)cc1` [GW273749] was tested. Which “%Inh” value did it give?
Its value is 0%.

`CC(=O)Nc1n[nH]c2ncc(-c3ccccc3)cc12` [SB-548492] was tested. Which “%Inh” value did it give?
Its value is 25%.

With `Cc1cc(N2CCC(NS(=O)(=O)c3ccc(F)cc3)CC2)nc(Nc2cccc(C#N)c2)n1.O=C(O)C(F)(F)F` [GSK1653537] as the compound, how does the “%Inh” value read?
The value was 0%.

`N#Cc1ccc(Oc2ccc(Nc3ncnc4cc[nH]c34)cc2Cl)cc1` was tested. Which “%Inh” value did it give?
Its value is 29%.

How did the “%Inh” value turn out when `CCc1nc(-c2cccc(N(C)S(=O)(=O)c3ccccc3)c2)c(-c2ccnc(Nc3ccc(N4CCN(C(C)=O)CC4)nc3)n2)s1` [GSK1645895] was run?
Its value is 4%.

With `CNc1nccc(-c2c(-c3ccc(F)cc3)ncn2CCCN2CCOCC2)n1` [SB-222516] as the compound, how does the “%Inh” value read?
The value was 0%.

`Cc1ccc(C)c(NC(=O)NCCNc2ccnc(Nc3ccc(F)cc3)n2)c1` [GSK1379878] was tested. Which “%Inh” value did it give?
Its value is 14%.

With `Cc1cccc(-c2nc(Nc3ccc4[nH]nnc4c3)c3ccccc3n2)n1` [GW867587] as the compound, how does the “%Inh” value read?
Its value is 0%.

How did the “%Inh” value turn out when `COc1ccc(Nc2nccc(N3CCC(NC(=O)c4cccc(NC(C)=O)c4)C3)n2)cc1` (stereo not drawn) [GSK1379732] was run?
Its value is 22%.

With `CSc1ccc(NC2=C(c3ccccc3Cl)C(=O)NC2=O)cc1` [SB-342411] as the compound, how does the “%Inh” value read?
Its value is 12%.

With `C[C@@H]1CCN(C(=O)CO)C[C@@H]1N(C)c1ncnc2[nH]ccc12` as the compound, how does the “%Inh” value read?
Its value is 0%.

Which “%Inh” value does the source give for `CSc1nn2c(=O)cc(N3CCOCC3)nc2n1Cc1cccc(Cl)c1Cl` [GSK2347225] here?
The value was 0%.

`COc1ccc(-c2oc3ncnc(N)c3c2-c2ccc(OC)cc2)cc1` [SB-589132] was tested. Which “%Inh” value did it give?
The value was 28%.

How did the “%Inh” value turn out when `COc1ccc(NC(=O)c2ccc(-c3cc(-c4nnc(C)o4)ccc3C)cc2)cc1` [GW595885] was run?
Its value is 0%.

`COC(=O)c1c(-c2ccccc2)c2cc(Cl)ccc2c(=O)n1Cc1ccc(S(C)(=O)=O)cc1` was tested. Which “%Inh” value did it give?
Its value is 0%.

Which “%Inh” value does the source give for `CS(=O)(=O)CCNCc1nc(-c2ccc3ncnc(Nc4ccc(OCc5cccc(F)c5)c(Cl)c4)c3c2)cs1.Cl` [GW583340] here?
The value was 17%.

Which “%Inh” value does the source give for `Cc1ccc(O)cc1Nc1cc(C(F)(F)F)nc2ccc(-c3ccncc3)cc12` [GW630823] here?
Its value is 0%.

For `Nc1nc(-c2ccc3c(N)n[nH]c3c2)cc(N2CCC[C@@H](C(=O)Nc3ccccc3)C2)n1.O=C(O)C(F)(F)F.O=C(O)C(F)(F)F` [GSK2288359], which “%Inh” value is on record?
The value was 6%.

Which “%Inh” value does the source give for `CN1c2ccc(-c3ccc(C(=O)NCCO)cc3)cc2-c2[nH]ncc2S1(=O)=O` here?
The value was 21%.

How did the “%Inh” value turn out when `Oc1ccc2ncnc(Nc3ccc(OCc4ccccc4)cc3)c2c1` [GI262866] was run?
The value was 0%.

`Nc1nc(-c2ccccn2)c(-c2ccnc3ccccc23)s1` [GW548057] was tested. Which “%Inh” value did it give?
Its value is 8%.

How did the “%Inh” value turn out when `FC(F)(F)c1ccc(-c2cc(-c3c[nH]nc3-c3ccccn3)ccn2)cc1` [GW599550] was run?
Its value is 12%.

`Cn1cc(-c2ccc3c(c2)CCN3C(=O)Cc2cccc(C(F)(F)F)c2)c2c(N)ncnc21` [GSK2606414] was tested. Which “%Inh” value did it give?
Its value is 0%.

Which “%Inh” value does the source give for `NC(=O)c1sc(-n2cnc3ccccc32)cc1OCc1ccccc1F` [GSK1024306] here?
Its value is 0%.
